Assay results reported in the OligoGym collection.
Also: reference of the scale not given here.

These sequences were tested against P2RX3 (assay: pooled miR-30 sensor sort-seq; sequence = guide strand). Settings: shRNA.
TCAGTAACAATCATCTTGGTGA showed a sensor-assay potency score (higher = more potent) of 0.681. Sequence TTCACAACCACCGACTTGGTGG has a sensor-assay potency score (higher = more potent) of -0.566. For TTGAACTTGCCAGCATTCCCGT, the sensor-assay potency score (higher = more potent) was -1.02. Sequence TTGTCCAAGTCGCACACCCAGC has a sensor-assay potency score (higher = more potent) of -1.44. TTCAGTAACAATCATCTTGGTG showed a sensor-assay potency score (higher = more potent) of -0.0732. TATACCAGCACGTCGAAGCGGA was tested, and the sensor-assay potency score (higher = more potent) was -0.313.

What follows are sequences tested against P2RY12 in the same assay as above. Settings: shRNA.
Work on TTAACCACAGAGTGCTCTCTTT yielded a sensor-assay potency score (higher = more potent) of -0.668. TTATTAACTTAGTTGCTTCTTC gave a sensor-assay potency score (higher = more potent) of 0.717. Sequence TTGACGTTCACCTTTTTCCTGG has a sensor-assay potency score (higher = more potent) of 0.386. TTATTATTAACTTAGTTGCTTC was tested, and the sensor-assay potency score (higher = more potent) was -0.642. Work on TAATATTTTTACTTAGCGCTTT yielded a sensor-assay potency score (higher = more potent) of 0.117. TTCACATTCTTGTCTCTCGGCT gave a sensor-assay potency score (higher = more potent) of -0.666. TAATTTACTATTTCATGCCAGA showed a sensor-assay potency score (higher = more potent) of -0.703. With TTAACTTAGTTGCTTCTTCGTC the sensor-assay potency score (higher = more potent) was -0.236. Work on TTCTTGTCTCTCGGCTGCCTGT yielded a sensor-assay potency score (higher = more potent) of -1.33. In the case of TAAAGTTTGATTTACTCCGGAT, the sensor-assay potency score (higher = more potent) is reported as -0.511. ATTTGGGTCACCACCATCCTGT was tested, and the sensor-assay potency score (higher = more potent) was -0.843. Sequence TTTCATGCCAGACTAGACCGAA has a sensor-assay potency score (higher = more potent) of -0.342.

The sequences below were run against P2RY4 in the same assay as above. Settings: shRNA.
With AAGACGACTGTGCAGAGCCTGG the sensor-assay potency score (higher = more potent) was -1.35. In the case of TTGACAATGTTCAGTACTCGGC, the sensor-assay potency score (higher = more potent) is reported as -0.264. For TAGGAGTAGAGCAGCTACTGTC, the sensor-assay potency score (higher = more potent) was -0.823. In the case of TTCCAATAGAAAAGAAAGCGGA, the sensor-assay potency score (higher = more potent) is reported as -0.289. For TTGAAATCCTCATCAAACCAAC, the sensor-assay potency score (higher = more potent) was -1.03. AGTAGAGCAGCTACTGTCCTGG gave a sensor-assay potency score (higher = more potent) of -1.37. For TAGAGCAGCTACTGTCCTGGGG, the sensor-assay potency score (higher = more potent) was 0.0671. With TGAACTTGAAATCCTCATCAAA the sensor-assay potency score (higher = more potent) was -1.05. Sequence TAGAGCACAGGATCCAGGCAGC has a sensor-assay potency score (higher = more potent) of -0.928. For TAGCAAACAAGAGTGACCAGGC, the sensor-assay potency score (higher = more potent) was 0.861. In the case of ATAGCAAACAAGAGTGACCAGG, the sensor-assay potency score (higher = more potent) is reported as -0.888. Work on TAGCGGTGCACGCTGATGCAGG yielded a sensor-assay potency score (higher = more potent) of -1.24.

The sequences below were run against P2RY6 in the same assay as above. Settings: shRNA.
TTCTGTAGGAGCTCATGTGGTC gave a sensor-assay potency score (higher = more potent) of -0.257. TTTTGTGAGCACCTTAATGTGG was tested, and the sensor-assay potency score (higher = more potent) was -0.636. ATAGTTGTAGATGAGCAGGGGC showed a sensor-assay potency score (higher = more potent) of 0.421. TTCTCGCGGTAGACACAGGTGG showed a sensor-assay potency score (higher = more potent) of -0.894. TTGGTGAGCTTCTGGGTCCTGT showed a sensor-assay potency score (higher = more potent) of -0.191. TCGCGGTAGACACAGGTGGTGG was tested, and the sensor-assay potency score (higher = more potent) was -1.81. TTTAGGGTGTACACGGCCGTGC gave a sensor-assay potency score (higher = more potent) of -0.557. Sequence TTGGGCATAGTTGTAGATGAGC has a sensor-assay potency score (higher = more potent) of -1.06. TTTCTGTAGGAGCTCATGTGGT showed a sensor-assay potency score (higher = more potent) of -1.02. In the case of TTGGCATAGAAGAGGAAGCGGA, the sensor-assay potency score (higher = more potent) is reported as -1.
